test system: P. falciparum NF54-pfs16-GFP early (I-III) stage gametocytes; assay: relative % inhibition of viable gametocyte number; higher = more gametocytocidal; details: 5 µM; stage: early (I-III) gametocyte; incubation 72 h
Procedure, shortened: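 Compound was tested in duplicate at 5 or 0.5 µM on magnet-isolated NF54 pfs16-GFP gametocytes, taken either early (I/IIa, day 2) or late (day 8) and plated at 10% parasitaemia, 0.1% haematocrit. Incubation ran 72 h at 37°C, 5% CO2, 5% O2, followed by overnight MitoTracker Red staining and confocal imaging. Relative inhibition, based on counts of elongated GFP objects with above-cut-off MitoTracker signal, was normalised to in-plate vehicle and positive-control wells.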

| SMILES | relative % inhibition |
| --- | --- |
| O=C(NCCCN1CCC(N2CCCCC2)CC1)C1=Cc2cc(Br)ccc2OC1 | 102% |
| COc1ccc(-c2cn3c(C(=O)Nc4ccccc4Cl)c(-c4ccccc4)c4c3n2CCCC4)cc1 | 30.9% |
| COc1ccc2c(=O)cc(C(Cl)(Cl)Cl)oc2c1 | 85.1% |
| COc1ccc2nc(N)nc(C)c2c1 | 24.8% |
| CN(C)c1ccc(N=Cc2ccc(N3CCOCC3)cc2)cc1 | 48.6% |
| CCOc1ccc(-c2nonc2NC(=O)c2cccc(C)c2)cc1OCC | 94.4% |
| Cc1cc(C)c2nc(N3CCC(C(=O)NCCCN4CCC(N5CCCCC5)CC4)CC3)sc2c1 | 90.7% |
| COc1ccc(C(=O)Nc2ccc(Cl)cc2C(=O)Nc2ccncc2)cc1 | 22.3% |
| Cc1ccccc1OCCSc1nc2ccc(NC(=O)c3ccccc3)cc2s1 | 20.2% |
| CC1CC2=C(CC1CNCCCN(C)C)C(C)(C)CCC2 (centres undefined) | 97.1% |
| Fc1ccc2[nH]c3c(NCCCN4CCOCC4)ncnc3c2c1 | 97.3% |
| O=C(Cc1ccccc1)NC(c1ccc(Cl)cc1)c1c(O)ccc2ccccc12 (centres undefined) | 104% |
| CCCCCC(=O)N1c2ccccc2N=C2CC(c3ccc(OC)c(OC)c3)CC(O)=C2C1c1ccc(C(F)(F)F)cc1 (centres undefined) | 76.3% |
| COc1cc(SC)ccc1C(=O)N1CCCC(C)C1 (centres undefined) | -6.96% |
| FC(F)(F)c1cccc(Nc2nc3ccccc3nc2Nc2cccc(C(F)(F)F)c2)c1 | 102% |
| COc1cc2c3cc1Oc1c(OC)c(OC)cc4c1C(Cc1ccc(O)c(c1)Oc1ccc(cc1)CC3N(C)CC2)N(C)CC4 (centres undefined) | 73.4% |
| CC(C)(C)c1ccc2c(c1)CN(Cc1ccc(Cl)cc1)CO2 | 98.4% |
| CSC1=NC(=Nc2c(C)cccc2C)C2(CCC(C(C)(C)C)CC2)N1c1ccc(Cl)cc1 (centres undefined) | 4.25% |
| CCOc1cc2c(cc1OCC)C(c1cc(OC)c(O)cc1Cl)NCC2 (centres undefined) | 100% |
| Cc1ccc2cc3c(N)c4c(C)ccc(C)c4nc3nc2c1 | 91% |

| SMILES | relative % inhibition |
| --- | --- |
| O=C(NC1CCN(Cc2ccccc2)CC1)c1cc(-c2ccncc2)nc2ccc(Cl)cc12 | 64.3% |
| CC(C)CNC(=O)c1c(N)n(CCc2ccccc2F)c2nc3ccccc3nc12 | 3.8% |
| COc1ccc2sc(N(Cc3cccnc3)C(=O)c3ccc(C#N)cc3)nc2c1 | 7.65% |
| CSc1ccccc1C(=O)Nc1nc(-c2ccccn2)cs1 | 92.9% |
| CCOC(=O)C1=C(c2ccccc2)N=c2sc(=Cc3cc(C)n(-c4ccc(F)cc4)c3C)c(=O)n2C1c1cccc(OC)c1OC (centres undefined) | 96.5% |
| Cc1cc(Nc2ccc(OCc3ccccc3)cc2)nc2cc(O)ccc12 | 95.1% |
| CCOC(=O)C1(Cc2ccccc2)CCN(Cc2cccc(OC)c2O)CC1 | 52.6% |
| OC1CCCCC1C1(NC(=S)Nc2ccccc2)CCCCC1 (centres undefined) | 71.5% |
| CCN(CC)S(=O)(=O)c1ccc(-c2csc(Nc3ccc(C)c(C)c3)n2)cc1 | 31.5% |
| Cc1ccnc(NC(c2cccc(OCc3ccccc3)c2)c2ccc3cccnc3c2O)c1 (centres undefined) | 96.4% |
| CCOc1cc(Cl)c(C(C)NC(=O)c2cccc(OC)c2)cc1OCC (centres undefined) | 60.9% |
| COc1ccc(-c2nc3cc(Cc4ccc5[nH]c(-c6ccc(OC)cc6)nc5c4)ccc3[nH]2)cc1 | 100% |
| COC(=O)c1ccc(Cl)c2c1C1C=CCC1C(c1cccc3ccccc13)N2 (centres undefined) | 8.02% |
| Oc1c(CN2CCN(c3ccccc3F)CC2)cc(Br)c2cccnc12 | 89.8% |
| COc1ccc(-c2nc(NC(=O)CS(=O)(=O)c3ccc(F)cc3)sc2C)cc1 | 100% |
| CCCCCCOC(=O)C1=C(C)NC(=O)NC1c1ccccc1F (centres undefined) | 4.18% |
| CCOC(=O)C1=CN(C)C=C(C(=O)OCC)C1c1cc(Br)c(OCC)c(OC)c1 | 89.7% |
| COc1ccc(C2NCCc3c2[nH]c2ccccc32)cc1CN1CCN(c2ccc(F)cc2)CC1 (centres undefined) | 90% |
| OC(CNC1CCCCC1)Cn1c2ccccc2c2ccccc21 (centres undefined) | 66% |
